This note sets out measurements from PubChem BioAssay (Tox21).

Each structure is given as a SMILES string. Records with an inconclusive call do not appear. Values without a mark were called inactive. Active and inactive are the calls of the source. Unless noted, calls come from the whole dose curve; as a rule, active = well fitted curve in the direction sought with a large enough effect in the repeat runs; inconclusive = weak or mixed curves; inactive = no such curve, though single readings can be large; an effect the other way counts as inactive or inconclusive.

Test [1] can be described thus: qHTS assay to identify small molecule agonists of the peroxisome proliferator-activated receptor delta (PPARd) signaling pathway - cell viability counter screen (AID 743211). Note: nearly all actives have a fitted effect of over 55% in size. A digest of the protocol: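 HEK293H PPARd-bla, 3000 cells/well; 5 h preincubation 37C/5% CO2; cpd in DMSO, 17 h 37C; B/G FRET substrate 2 h RT; CellTiter-Glo 30 min RT, luminescence.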
A general note: qHTS replaces the single test concentration by a dilution series.

Test [2] is described as follows: qHTS assay to identify small molecule antagonists of the peroxisome proliferator-activated receptor delta (PPARd) signaling pathway - cell viability counter screen (AID 743213). Note: nearly all actives have a fitted effect of over 50% in size. Note: potency is the fitted concentration of half-maximal effect. A digest of the protocol: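 CellTiter-Glo was added to PPARd-bla HEK293H wells following 17 h compound treatment in the presence of 300 nM L165041. Luminescence was recorded after 30 min at room temperature.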

A short description of test [3]: qHTS assay to identify small molecule agonists of the farnesoid-X-receptor (FXR) signaling pathway - cell viability counter screen (AID 743218). Note: nearly all actives have a fitted effect of over 45% in size. A digest of the protocol: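 Viability of FXR-bla HEK 293T cells is measured by ATP-based CellTiter-Glo luminescence following 16 h compound treatment at 37 C and a prior 2 h room-temperature beta-lactamase substrate step.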

Test [4] can be described thus: qHTS assay to identify small molecule antagonists of the farnesoid-X-receptor (FXR) signaling pathway - cell viability counter screen (AID 743221; active = well fitted cell-killing curve with a large enough effect in the repeat runs, not every such curve was filed as active; note: nearly all actives have a fitted effect of over 50% in size; note: potency is the fitted concentration of half-maximal effect). A digest of the protocol: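 Luminescence from CellTiter-Glo measures cytotoxicity in GeneBLAzer FXR-UAS-bla HEK 293T cells. Cells were exposed to compounds with 50 uM chenodeoxycholic acid (final) for 16 h at 37 C, in wells also used for the reporter readout.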

The target in test [5] is Vitamin D3 receptor (Homo sapiens) (UniProt P11473). Put plainly: qHTS assay to identify small molecule agonists of the vitamin D receptor (VDR) signaling pathway (AID 743222; calls by dose curve). A digest of the protocol: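 Fluorescence from cleaved LiveBLAzer B/G FRET substrate served as readout. VDR-bla cells had been treated 16 h at 37C with test compounds in DMSO, following a 4 h settling period, and substrate was loaded for 2 h at RT.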
Sequence of Vitamin D3 receptor (Homo sapiens) (P11473 whole entry, looked up): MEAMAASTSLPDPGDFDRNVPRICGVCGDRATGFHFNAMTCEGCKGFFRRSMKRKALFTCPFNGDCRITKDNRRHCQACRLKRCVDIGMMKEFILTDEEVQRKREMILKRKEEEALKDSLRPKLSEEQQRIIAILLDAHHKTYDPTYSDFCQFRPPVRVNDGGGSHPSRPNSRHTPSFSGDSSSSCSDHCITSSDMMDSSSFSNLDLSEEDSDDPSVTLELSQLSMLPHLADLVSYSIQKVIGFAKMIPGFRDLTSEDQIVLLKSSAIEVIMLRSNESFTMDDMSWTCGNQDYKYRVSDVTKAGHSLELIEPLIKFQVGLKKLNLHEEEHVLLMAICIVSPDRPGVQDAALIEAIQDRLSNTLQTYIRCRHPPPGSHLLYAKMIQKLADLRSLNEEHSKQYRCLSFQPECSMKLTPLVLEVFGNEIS

Test [6] is described as follows: qHTS assay to identify small molecule agonists of the vitamin D receptor (VDR) signaling pathway - cell viability counter screen (AID 743224). Note: series mostly up to about 63 µM; nearly all actives have a fitted effect of over 50% in size. A digest of the protocol:
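Compounds were pin-transferred onto VDR-bla cells plated 4 h earlier; following 16 h incubation at 37C, cell viability was quantified by CellTiter-Glo luminescence after 30 min at room temperature.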

The nature of test [7]: qHTS assay to identify small molecule antagonists of the vitamin D receptor (VDR) signaling pathway - cell viability counter screen (AID 743225). Note: nearly all actives have a fitted effect of over 50% in size. A digest of the protocol:
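Read-out: CellTiter-Glo luminescence measured 30 min after reagent addition at room temperature. Cells were VDR-bla HEK 293T exposed 16 h at 37C, 5% CO2, to compound with 3 nM final calcitriol agonist.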

A short description of test [8]: qHTS assay to identify small molecule agonists of the endoplasmic reticulum stress response signaling pathway (AID 1159516; active = well fitted activation curve with a large enough effect in the signal ratio in the repeat runs, not every such curve was filed as active; the % refers to the signal ratio). A digest of the protocol:
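Using a HeLa line with an ESRE-driven beta-lactamase gene, agonist activity was measured by FRET substrate fluorescence (460 and 530 nm emission) after cells were treated with compounds for 5 hr at 37 C and 5% CO2.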

Test [9] in a line: qHTS assay to identify small molecule agonists of the endoplasmic reticulum stress response signaling pathway - cell viability counter screen (AID 1159517; calls by dose curve). A digest of the protocol: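 In parallel with the ESRE reporter read, cytotoxicity was scored by CellTiter-Glo luminescence (30 min, room temperature) on HeLa ESRE-bla cells dosed for 5 hr.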
Test [10] in a line: qHTS assay to identify small molecule antagonists of the retinoid-related orphan receptor gamma (ROR-gamma) signaling pathway - cell viability counter screen (AID 1159520). Note: nearly all actives have a fitted effect of over 50% in size. A digest of the protocol:
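Tet-on ROR gamma CHO cells were given compounds for 2 hr, then doxycycline hyclate at 1 uM final, and incubated 16 hr at 37 C. Viability was measured as ATP content by CellTiter-Glo luminescence.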

The target in test [11] is Nuclear receptor ROR-gamma (Homo sapiens) (UniProt P51449). Put plainly: qHTS assay to identify small molecule antagonists of the retinoid-related orphan receptor gamma (ROR-gamma) signaling pathway (AID 1159521; note: nearly all actives have a fitted effect of over 50% in size; note: potency is the fitted concentration of half-maximal effect). A digest of the protocol: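 CHO Tet-on RORγ, RORE-luc reporter. Cpd 2 h pre-incubation, then dox hyclate 1 uM final, 16 h, 37 C/5% CO2. ONE-Glo luminescence; decrease = antagonist.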

Test [12] is described as follows: qHTS assay to identify small molecule agonists of the AP-1 signaling pathway - cell viability counter screen (AID 1159525; calls by dose curve; note: nearly all actives have a fitted effect of over 55% in size). A digest of the protocol:
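Same-well cytotoxicity counter screen of the Tox21 10K library in ME-180 cells. The readout is ATP-dependent luminescence after 5 h compound treatment. Data are normalised to DMSO and tetra n-octyl ammonium bromide controls.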

A short description of test [13]: qHTS assay to identify small molecule agonists of the AP-1 signaling pathway (AID 1159526; calls by dose curve).
The target in test [14] is Peroxisome proliferator-activated receptor delta (Homo sapiens) (UniProt Q03181). Put plainly: qHTS assay to identify small molecule agonists of the peroxisome proliferator-activated receptor delta (PPARd) signaling pathway (AID 743212; calls by dose curve). A digest of the protocol:
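Tox21 library screened in GeneBLAzer PPARd UAS-bla HEK293H cells. After compound treatment at 37 C, a FRET-based beta-lactamase substrate was applied for 2 h and fluorescence recorded.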

Test [15] has the same target. Put plainly: qHTS assay to identify small molecule antagonists of the peroxisome proliferator-activated receptor delta (PPARd) signaling pathway (AID 743215; active = well fitted inhibition curve with a large enough effect in the signal ratio in the repeat runs, not every such curve was filed as active; the % refers to the signal ratio;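 note: cells stimulated with agonist L165041 at 300 nM final during compound exposure; series mostly up to about 62 µM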). A digest of the protocol: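 Plated HEK293H PPARd-bla cells rested 5 h at 37 C and 5% CO2. Compound, then agonist L165041 at 300 nM final, was added; 17 h at 37 C followed. Substrate loading, 2 h room temperature, fluorescence measured.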

Test [16] addresses Bile acid receptor (Homo sapiens) (UniProt Q96RI1). Put plainly: qHTS assay to identify small molecule antagonists of the farnesoid-X-receptor (FXR) signaling pathway (AID 743217; active = well fitted inhibition curve with a large enough effect in the signal ratio in the repeat runs, not every such curve was filed as active; the % refers to the signal ratio). A digest of the protocol:
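Screen of the Tox21 10K library in quantitative HTS format using FXR-UAS-bla HEK 293T reporter cells. Agonist chenodeoxycholic acid, 50 uM final, added with compounds; 16 h incubation at 37 °C; beta-lactamase FRET fluorescence measured.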

For test [17] the target is unchanged. Put plainly: qHTS assay to identify small molecule agonists of the farnesoid-X-receptor (FXR) signaling pathway (AID 743220; active = well fitted activation curve with a large enough effect in the signal ratio in the repeat runs, not every such curve was filed as active; the % refers to the signal ratio). A digest of the protocol:
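FXR-UAS-bla HEK 293T cells carrying a UAS-driven beta-lactamase reporter were plated for 5 h at 37C/5% CO2, then exposed to DMSO-dissolved Tox21 10K compounds for 16 h at 37C. A LiveBLAzer B/G FRET substrate was loaded for 2 h at room temperature before fluorescence reading.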

For test [18], the target named is Vitamin D3 receptor (Homo sapiens) (UniProt P11473). Put plainly: qHTS assay to identify small molecule antagonists of the vitamin D receptor (VDR) signaling pathway (AID 743223; active = well fitted inhibition curve with a large enough effect in the signal ratio in the repeat runs, not every such curve was filed as active; the % refers to the signal ratio). A digest of the protocol:
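Antagonist mode uses 1alpha,25-dihydroxyvitamin D3 at 3 nM final as stimulus. VDR-bla cells receive compounds in DMSO, incubate 16 h at 37C, then a beta-lactamase FRET substrate for 2 h at room temperature before fluorescence measurement.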

Test [19] addresses Retinoic acid receptor RXR-alpha (Homo sapiens) (UniProt P19793). Put plainly: qHTS assay to identify small molecule agonists of the RXR signaling pathway (AID 1159527; calls by dose curve; note: nearly all actives have a fitted effect of over 35% in size; note: potency is the fitted concentration of half-maximal effect). A digest of the protocol: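 Read-out: beta-lactamase FRET ratio (405 nm excitation, 460 and 530 nm emission) after 2 hr substrate loading at room temperature. Cells were RXR-alpha-UAS-bla HEK 293T treated with compounds for 16 hr in 2% charcoal-stripped FBS medium.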

Sequence of Bile acid receptor (Homo sapiens) (Q96RI1 whole entry, looked up): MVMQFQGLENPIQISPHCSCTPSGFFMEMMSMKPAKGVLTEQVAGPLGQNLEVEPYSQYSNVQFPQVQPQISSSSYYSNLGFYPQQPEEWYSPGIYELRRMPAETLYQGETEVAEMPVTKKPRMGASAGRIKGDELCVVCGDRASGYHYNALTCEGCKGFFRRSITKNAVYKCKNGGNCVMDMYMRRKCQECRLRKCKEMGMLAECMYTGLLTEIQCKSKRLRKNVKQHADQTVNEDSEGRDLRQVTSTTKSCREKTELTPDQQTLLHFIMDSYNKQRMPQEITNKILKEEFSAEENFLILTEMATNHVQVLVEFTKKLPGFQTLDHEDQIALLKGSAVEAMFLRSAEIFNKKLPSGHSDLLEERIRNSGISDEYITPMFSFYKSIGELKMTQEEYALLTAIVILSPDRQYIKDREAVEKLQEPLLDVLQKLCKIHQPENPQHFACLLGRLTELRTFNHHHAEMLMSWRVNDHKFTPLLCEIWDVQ
Sequence of Peroxisome proliferator-activated receptor delta (Homo sapiens) (Q03181 whole entry, looked up): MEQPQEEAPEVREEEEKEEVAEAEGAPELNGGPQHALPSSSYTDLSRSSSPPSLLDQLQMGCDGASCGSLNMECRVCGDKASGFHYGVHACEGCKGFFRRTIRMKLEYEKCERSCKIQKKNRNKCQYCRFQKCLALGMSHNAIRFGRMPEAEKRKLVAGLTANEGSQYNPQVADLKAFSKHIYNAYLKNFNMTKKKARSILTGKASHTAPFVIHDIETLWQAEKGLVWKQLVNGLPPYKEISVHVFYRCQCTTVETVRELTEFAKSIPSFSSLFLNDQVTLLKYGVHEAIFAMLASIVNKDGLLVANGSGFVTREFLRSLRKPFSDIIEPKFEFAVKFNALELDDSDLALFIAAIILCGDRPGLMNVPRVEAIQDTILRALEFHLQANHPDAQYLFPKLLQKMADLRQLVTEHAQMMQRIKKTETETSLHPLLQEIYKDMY
Sequence of Retinoic acid receptor RXR-alpha (Homo sapiens) (P19793 whole entry, looked up): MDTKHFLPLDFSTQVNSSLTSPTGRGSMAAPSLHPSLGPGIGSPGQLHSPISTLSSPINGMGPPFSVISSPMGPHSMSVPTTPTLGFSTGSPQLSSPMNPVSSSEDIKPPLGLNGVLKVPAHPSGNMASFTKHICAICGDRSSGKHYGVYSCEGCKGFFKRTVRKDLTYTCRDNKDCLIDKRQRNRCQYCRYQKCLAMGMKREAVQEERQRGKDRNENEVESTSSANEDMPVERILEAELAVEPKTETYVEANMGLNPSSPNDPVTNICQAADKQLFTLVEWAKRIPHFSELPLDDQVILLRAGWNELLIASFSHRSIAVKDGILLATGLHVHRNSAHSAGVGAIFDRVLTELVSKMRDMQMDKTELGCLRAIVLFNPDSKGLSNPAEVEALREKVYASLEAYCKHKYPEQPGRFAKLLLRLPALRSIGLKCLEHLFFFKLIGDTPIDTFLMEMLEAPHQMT

Take `CC/C(=C\C(=N/O)C(N)=O)C(C)[N+](=O)[O-]` (configuration not stated): the Potency entry in [1], in test [2], in [3], in test [4], in test [6] and in [7] was “inactive” in each case. Further, the Potency result in test [8], in [10], in test [11], in test [12] and in test [13] was “inactive” throughout. Further, the outcome in test [5] and in test [9] was inactive.
Regarding `CCN1CCC[C@H]1CNC(=O)c1c(OC)ccc(Br)c1OC`, the Potency entry in [1], in test [2], in test [3], in [4], in [6] and in test [7] was “inactive” each time. Moreover, the Potency result in test [10], in test [11], in [12] and in [13] was “inactive” each time. Also, the result in test [14], in [15], in test [16], in [17], in [5] and in [9] was inactive.
Regarding `O=S1(=O)N=C(O)c2ccccc21`, the Potency result in test [1], in test [2], in test [3], in test [4], in test [6] and in [7] was “inactive” each time. Further, the Potency result in test [8], in [10], in [11], in test [12] and in test [13] was “inactive” in each case. Further, in [9], the result was inactive.
`COCCCCCCCCOCCC[Si](C)(O[Si](C)(C)C)O[Si](C)(C)C`: the call in test [14], in test [16], in [5] and in test [9] was inactive. Further, the Potency in test [2] is 15.5 µM (active); in [11], 17.2 µM (active). The Potency result in test [4], in [18], in test [10], in test [12], in [13] and in [19] was “inactive” throughout.
Regarding `CCCCCCCCN(C)C`, the Potency result in test [1], in test [2], in [3], in [4], in test [6] and in test [8] was “inactive” in each case. Besides, the Potency entry in test [11], in test [12] and in test [13] was “inactive” each time. Moreover, the result in test [5] and in test [9] was inactive.
Turning to `CCCc1ccccc1`, the Potency entry in [1], in test [2], in test [3], in test [4], in test [18] and in test [6] was “inactive” throughout. The Potency result in test [7], in test [8], in [11], in test [12] and in [13] was “inactive” each time. Further, the result in [14], in [5] and in test [9] was inactive.
Regarding `NCCCOCCOCCOCCCN`, the Potency result in [1], in test [2], in [3], in test [8], in test [10] and in test [12] was “inactive” throughout. In addition, in test [13], the Potency entry was “inactive”. Moreover, the compound was classed as inactive in [5] and in [9]. Further, the results for the Potency in [11] and in test [19] were 17.2 µM (active) and 43.6 µM (active), respectively.
Turning to `CCCCCC/C=C/C=O`, the compound was classed as inactive in test [14] and in [9]. The Potency result in test [3], in test [4], in test [6], in test [7], in test [8] and in [10] was “inactive” in each case. Besides, the Potency entry in test [11] and in [19] was “inactive” throughout.
Consider `O=C(O)Cc1cc(I)c(Oc2ccc(O)c(I)c2)c(I)c1`, for which the Potency entry in test [1], in test [2], in test [10], in test [11] and in test [12] was “inactive” throughout. Further, the Potency in [4] is 54.9 µM (active). In addition, the result in [9] was inactive.
For the compound `C#CCOC(=O)[C@@H](C)Oc1ccc(Oc2ncc(Cl)cc2F)cc1`, the Potency entry in test [1], in test [2], in test [3], in [18], in test [6] and in test [7] was “inactive” throughout. Further, the Potency entry in test [8], in test [10], in test [11], in [12], in [13] and in test [19] was “inactive” each time. The compound was called inactive in test [14], in test [15], in [16], in test [17], in test [5] and in [9].
Take `CCOC(=O)CC(=O)c1cc(F)c(Cl)nc1Cl`: the Potency entry in [1], in [2], in test [3], in [4], in [8] and in [10] was “inactive” throughout. Also, the Potency result in test [11], in test [12] and in [19] was “inactive” in each case. The result in [14], in [16], in test [17] and in test [9] was inactive.
